In ChEMBL document CHEMBL3988442, “University of Dundee, Small-Polar-MMV Screening Library” (2021):
Out of some 48,000 compounds screened, about 13,000 (27%) showed an effect of 50% or more. The list shows a part of the results.

system: Wolbachia pipientis; test: Anti-Wolbachia Cell-Based Screen; type: functional; set-up: scale not given: in the data most compounds retested in dose-response had high values; conditions: 5 µM

Row | SMILES | Percent Effect
1 | COc1ncc(NC(=O)Nc2cc(C)ccc2OC)cn1 | 7.981%
2 | Cc1nccn1C1CCCN(C(=O)c2ccc3c(c2)NC(=O)CO3)C1 (configuration not stated) | 3.537%
3 | Cc1cc2[nH]c(=O)c(=O)[nH]c2cc1S(=O)(=O)NC1CCC(C)CC1 (configuration not stated) | 107.5%
4 | CC(C)n1c2ccccc2c2c1cc(C(=O)O)n2C(=O)N(C)C | 98.97%
5 | COCCOC(=O)N1CC2=CC(C)(C)COc3ccc(OC)c(c32)C1 | 110%
6 | Cc1nnc(N2C[C@H](C(=O)NCC3CC3)[C@@H]3CCO[C@@H]3C2)s1.O=C(O)C(F)(F)F | 0.08379%
7 | O=C(NCCc1c[nH]cn1)C1CCCN(Cc2ccco2)C1 (configuration not stated) | -20.31%
8 | Cc1ccc(C(=O)NCC2(O)CCOCC2)cc1Br | -13.19%
9 | COCC(=O)N1CC[C@]2(O)CCN(Cc3ccsc3)C[C@@H]2C1 | 113.5%
10 | CCn1cc(C(=O)NCC2(C(N)=O)CCOCC2)c2ccccc21 | -0.08495%
11 | CC[C@H]1COCCN1C(=O)CCCn1nnc(-c2ccc(F)cc2)n1 | -1.392%
12 | CC(C)c1nc(C2CCCN2Cc2ccccc2C#N)no1 (configuration not stated) | 6.567%
13 | COc1ccccc1C(=O)N1Cc2cc(C)ccc2OCC1CN(C)C.Cl (configuration not stated) | -11.9%
14 | COCCN(Cc1nccs1)C(=O)c1c(C)cc(C)[nH]c1=O | -6.144%
15 | COC(=O)c1sccc1S(=O)(=O)NCCC(O)c1ccco1 (configuration not stated) | -8.026%
16 | CCc1ccsc1C(=O)N1CCCN(Cc2cscn2)CC1 | 140.3%
17 | O=C(NCc1ccc2c(c1)OCCO2)N1CCC(CO)CC1 | -3.134%
18 | CC(C)CNC(=O)CSc1nnc(OC(C)C)s1 | 1.156%
19 | COc1ccccc1C(C#N)NC(=O)c1cccc2c1oc(=O)n2C (configuration not stated) | -5.303%
20 | O=C(Cc1ccccn1)N1CCC2(CC1)CN(c1ccccn1)CCO2 | 1.035%
21 | Cn1cc(CN2CCCC(CCc3c(F)cccc3F)C2)cn1 (configuration not stated) | 4.691%
22 | CCC1CCCCN1Cc1ncc(-c2ccc(OC)cc2)o1 (configuration not stated) | -15.61%
23 | COC(=O)CNC(=O)CSCc1nc(O)c2c(C)c(C)sc2n1 | 7.048%

Row | SMILES | Percent Effect
24 | CC(=O)NCc1ccc(S(=O)(=O)NC(=O)c2ccc3c(c2)CCO3)s1 | -11.39%
25 | Cc1nc(C)n(C2CCCN(C(=O)CCCNc3ncccn3)C2)n1 (configuration not stated) | 110%
26 | N#Cc1nccnc1NCCC1CCN(CC(F)(F)F)CC1 | -10.09%
27 | CC(C(=O)N1CCCC1)S(=O)(=O)Cc1noc(C(C)(C)C)n1 (configuration not stated) | -6.108%
28 | O=C(CSC1=NS(=O)(=O)c2cc(F)ccc2N1)c1ccc(Cl)cc1 | 4.147%
29 | c1cnn(Cc2ccc(CN3CCC4(CCCNC4)C3)cc2)c1 (configuration not stated) | 7.706%
30 | Cc1cc(C(C)NC(=O)N2CCC(n3cncn3)CC2)c(C)s1 (configuration not stated) | 2.137%
31 | CNc1ncc(CN(C)C(=O)c2cccc(CC3CCNCC3)c2)cn1 | 3.587%
32 | Cc1noc(CN2CCN(C(=O)c3ccccn3)CC2)n1 | -3.094%
33 | CCS(=O)(=O)N1CCC(c2nnc(CN3CCCCCC3)n2C)CC1 | -3.352%
34 | CCN1CCOC(CNCc2ccccn2)C1 (configuration not stated) | 1.335%
35 | O=C1NCCCc2c1oc1ccc(O)c(CN3CCOCC3)c21 | 142.2%
36 | CCOCC1CN(Cc2ccc3c(c2)OCO3)Cc2nccn2C1 (configuration not stated) | 77.74%
37 | COc1ccc(C2CCCN2C(=O)c2ccc(=O)n(C)c2)cc1OC (configuration not stated) | -4.846%
38 | COc1ccc(OCCN(C)C(=O)c2ccc(OC)cc2O)cc1 | 93.52%
39 | CC(C)c1ccc(C(=O)N2CCOCC2CC(=O)c2ccco2)cn1 (configuration not stated) | 178.1%
40 | CN(Cc1c(Cl)ccc2cccnc12)CC(C)(CO)CO | 4.13%
41 | CN1C[C@@H](NC(=O)C2CC2)C[C@H]1c1nc(-c2cnccn2)no1 | -3.142%
42 | CCCOC1CCCN(c2nc(COC)nc3c2cnn3C)C1 (configuration not stated) | 118.8%
43 | Cc1nn(C)c(C)c1C1COCCN1C(=O)Cc1cccc(F)c1 (configuration not stated) | -20.34%
44 | CCOc1ccccc1CCN1Cc2ncccc2C1=O | 5.291%
45 | Cc1nc(N2CCOCC2)nc2c1COCC21CCN(CC2CC2)C1.O=C(O)C(F)(F)F (configuration not stated) | 1.071%
46 | CCN(CC)c1ccc(CNS(=O)(=O)C2CCOCC2)cc1F | 0.7913%

Row | SMILES | Percent Effect
47 | CC1(C)COCCN1C(=O)CCc1nc(-c2ccccn2)no1 | -0.8567%
48 | CN(C(=O)c1ccc[nH]1)C1CCC(NC(=O)OC(C)(C)C)CC1 (configuration not stated) | -42.92%
49 | CNC(=O)N1C[C@H]2C[C@H](C(=O)Nc3ccccc3)[C@@H](C1)O2 | -3.507%
50 | CC(C)c1nc2n(n1)CC(NCc1nc(-c3cccnc3)no1)CC2 (configuration not stated) | -4.778%
51 | CCOC(=O)N1CCN(c2nc(C)ncc2CC)CC1 | -1.601%
52 | N#Cc1cccc(S(=O)(=O)NC2CCN(CC(F)(F)F)C2)c1 (configuration not stated) | 11.74%
53 | Cc1nn(C)c(C)c1CC(=O)NCC1(C(N)=O)CCOCC1 | 121.1%
54 | CCCS(=O)(=O)N1CCN(c2cc(-n3cnc(C)c3C)ncn2)CC1 | -4.672%
55 | CCCN1CCN(Cc2cccc(OC(C)C)c2)[C@H]2CS(=O)(=O)C[C@H]21 | -22.43%
56 | CC1CCCN(Cc2csc(-c3ncccn3)n2)CC1 (configuration not stated) | 3.521%
57 | CN(C)c1ccc(C(=O)N2CCCC2c2ccc(Cl)cc2)nn1 (configuration not stated) | -0.3166%
58 | CN(C)C(=O)Cc1ccc(NC(=O)NC2CCCCC2)cc1 | 10.45%
59 | CC(C)c1nc(C2CCCN(C(=O)c3ccc4[nH]nnc4c3)C2)no1 (configuration not stated) | 134.9%
60 | CCn1c(C)cc(C(=O)NCc2ccc(CS(C)(=O)=O)cc2)c1C | 4.177%
61 | CCCc1n[nH]c(=O)n1[C@@H](CC)c1ccccc1 | 92.4%
62 | CC(=O)c1cc(CN2C[C@@H](NS(=O)(=O)N(C)C)[C@H](C(C)C)C2)cs1 | -2.035%
63 | COCCN1CCc2ncnc(N(C)C)c2CC1 | 110.9%
64 | Cc1cccc(NC(=O)Cc2cnc3n(C)c(=O)[nH]c(=O)n23)c1 | 101.4%
65 | NC(=O)NC(=O)Cn1ccc2sccc2c1=O | -7.139%
66 | Cc1nn(C)cc1-c1cc(C(=O)NCC(C)(C)c2ccc(F)cc2)n[nH]1 | 130.7%
67 | O=C(N1CCOCC1)N1CCCC1c1nc(-c2ccccn2)no1 (configuration not stated) | 12.43%
68 | CCCN(CCC)C(=O)c1cc(CN2CCC(O)CC2)on1 | -23.18%
69 | Cc1nnc(CN(Cc2ccc(Cl)c(Cl)c2)C(C)C)o1 | 6.742%

Row | SMILES | Percent Effect
70 | COCCn1cnnc1Cn1ccnc1-c1ccccc1C | -14.43%
71 | Cc1cc(F)ccc1CN1CCCC(O)(CN2CCCC2)C1 (configuration not stated) | 20.34%
72 | CC(C)N1CCOC[C@H]1c1nc(-c2ccncc2)c[nH]1 | 8.176%
73 | CC(=O)Nc1nc(CN(C)CC2CCCN2c2cccnn2)cs1 (configuration not stated) | 10.35%
74 | COc1cccc(/C=C/CCN2CCN(S(C)(=O)=O)CC2)c1 | -6.634%
75 | Cc1ncc2c(n1)CN(C(C(N)=O)c1ccc(F)cc1)CC2 (configuration not stated) | -2.692%
76 | Cc1nc(CN2CCCC(N(C)Cc3nc(C)c(C)o3)C2)no1 (configuration not stated) | -3.907%
77 | COCCC(C)NC(=O)Nc1ccc(N2CCOC2=O)c(OC)c1 (configuration not stated) | -2.31%
78 | c1cnn(CC2CN(Cc3nc(-c4ccsc4)no3)CCO2)c1 (configuration not stated) | -8.782%
79 | COc1c(C2CCCN2Cc2nc(-c3ccco3)no2)c(C)nn1C (configuration not stated) | 131.1%
80 | CC(c1cccnc1)N1CCN(CCCC#N)CC1 (configuration not stated) | -7.077%
81 | c1cnnc(N2CCCC(NCc3ccncc3)C2)c1 (configuration not stated) | 0.6717%
82 | Cc1nn(C)cc1-c1cc(C(=O)NCC(C)(C)c2cccc(F)c2)n[nH]1 | 113.6%
83 | N#Cc1ccc(CC(=O)N2CCC(Nc3cccnn3)CC2)cc1 | 101.7%
84 | COCCCC1(CO)CCCN(CCS(C)(=O)=O)C1 (configuration not stated) | -5.665%
85 | CN1CCCC(c2cccc(CCC(N)=O)n2)C1 (configuration not stated) | 113.5%
86 | O=C(NC1CCCc2c1[nH]c1ccc(F)cc21)c1n[nH]c2c1CCC2 (configuration not stated) | 132.4%
87 | CC(=O)N1Cc2cnc(C(C)(C)C)nc2C1 | -14.29%
88 | O=C1N(C2CCOCC2)CCCC12CCN(c1ncccc1Cl)C2 (configuration not stated) | 119%
89 | CN(Cc1cc2n(n1)CCCNC2)Cc1ccno1 | -18.26%
90 | Cc1occc1C(=O)N1Cc2nccn2CC(CN2CCOCC2)C1.O=C(O)C(F)(F)F (configuration not stated) | -15.88%
91 | Cc1cc(C)n(CC2CN(CCOc3cccc(F)c3)CCO2)n1 (configuration not stated) | -4.27%
92 | COC(=O)CCN(CC1CCOC1)C1CC1 (configuration not stated) | -6.747%

Row | SMILES | Percent Effect
93 | OC(CN1CCOCC1)CN1CCc2c(ncn2C2CC2)C1 (configuration not stated) | 4.204%
94 | COc1ccc(CNC[C@H]2Cn3ccnc3CO2)cn1 | -7.877%
95 | CN1CCN(C2CCN(C(=O)CCC3CCCC3)CC2)CC1.O=C(O)C(=O)O | 6.776%
96 | CCOc1ccc(CN2CCN(C(=O)c3ccc(C)n3C)CC2)cc1 | 6.046%
97 | Cc1ccc(CNC(=O)CCN2CCN(c3ccccn3)CC2)n1C | 5.614%
98 | COc1coc(C(=O)Nc2ccncc2)cc1=O | 119.4%
99 | O=C(c1ccccn1)N1CCC(Oc2cccnc2)CC1 | -15.11%
100 | COCCN1CC2(CCOCC2)c2cc(NC(=O)C3CC=CC3)ccc21.O=C(O)C(F)(F)F | 98.06%
101 | Cc1nc(-c2ccccc2)ccc1C(=O)N1CCN(CCO)CC1 | 1.858%
102 | Cn1ccnc1CN1CCC2(CC1)CCN(c1ccccc1)C2=O.O=C(O)C(F)(F)F | 113.1%
103 | COc1ncccc1C(=O)NCC(C)Oc1cccnc1 (configuration not stated) | -11.32%
104 | OC[C@H]1CCN(Cc2ccc3ccccc3n2)C[C@@H]1O | -11.71%
105 | COc1ccc2c(c1)CC(C(=O)N(C)CCCc1cnn(C)c1)CO2 (configuration not stated) | -3.689%
106 | CNC(=O)CN(C)C(=O)Cc1csc(C(C)C)n1 | -0.57%
107 | CO[C@@H]1CN(c2ccccc2)S(=O)(=O)[C@@]12CCN(C(=O)N(C)C)C2 | 88.6%
108 | CC(=O)N(C)CC(=O)Nc1cnc(-n2ccnc2C)nc1 | 9.823%
109 | CCc1cnc(C)nc1N1CCN(C(N)=O)CC1 | -3.33%
110 | Cc1nc(CN(C)C2CCN(CCc3cccs3)C2)no1 (configuration not stated) | 100.8%
111 | c1ccc(CCN2CCCC2c2cncc(Nc3nncs3)n2)cc1 (configuration not stated) | 77.51%
112 | CC(C)(C)OC(=O)N1CCCc2ccc(NCc3ccon3)cc21 | -9.372%
